In PubChem BioAssay (NCI) one finds growth data, which are given here for 14 compounds.

Some test systems named below: NCI-H23 lung; NCI-H226 lung; NCI-H322M lung; HOP-62 NSCLC; HOP-92 NSCLC; NCI-H522 lung; A549/ATCC NSCLC; 786-0 renal; COLO 205 colon; NCI-H460 lung.
What all share (assay): NCI-60 one-dose screen, 48 h (100 = growth as untreated, 0 = no growth, -100 = all killed)
Common to all, as to details: 10 µM

“And” between values parts separate entries of the source, which are not always exact repeats. Identical values can stand only once. The panel holds about 83,000 compounds, 20% with a hit somewhere; the sample as a whole holds those more often.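 Negative percent growth values reflect cell death: -40 means 40% of the cells present at the start died, and -100 means all died.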 The source made the active and inactive calls. How the source made its calls: active means growth percent below 10; inactive means the rest.

Regarding `N#CCc1ccccc1`, the growth in the experiment on NCI-H23 lung was 102% (inactive); in the experiment with NCI-H226 lung it was 96.3% (inactive); with NCI-H322M lung, 105% (inactive); in the experiment on HOP-62 NSCLC it was 97.4% (inactive); with HOP-92 NSCLC, 82.2% (inactive); in the experiment on NCI-H522 lung, 99.4% (inactive). Also, the figures for the growth with A549/ATCC NSCLC, in the experiment with 786-0 renal and in the experiment with COLO 205 colon were 101% (inactive), 101% (inactive) and 107% (inactive), respectively.

Consider `COC(=O)C1C(O)C(C)C(O)C(C)/C=C\C=C(C)C(=O)Nc2c(C)c(OC(C)=O)c3c(c2O)C(=O)C(C)=C2OCOC(=C23)C(C)=CC(C)(O)C(O)C(C)C1O` (stereo not drawn), for which the growth in the experiment on NCI-H23 lung was 97.6% (inactive); in the experiment on NCI-H226 lung, 99.2% (inactive); in the experiment on HOP-62 NSCLC, 96.8% (inactive); in the experiment on NCI-H460 lung, 111% (inactive); with NCI-H522 lung, 59.1% (inactive); with A549/ATCC NSCLC, 98.5% (inactive). In addition, the results for the growth with 786-0 renal and in the experiment with COLO 205 colon were 107% (inactive) and 94.7% (inactive), respectively.

Take `C[C@]12CC[C@H]3[C@@H](CCC4=CC(=O)CC[C@@H]43)[C@@H]1CC[C@@H]2OC(=O)N(CCCl)N=O`: the growth in the experiment with NCI-H23 lung was 55.7% (inactive); in the experiment with NCI-H226 lung, 55.8% (inactive); in the experiment with NCI-H322M lung it was 45.6% (inactive); in the experiment on HOP-62 NSCLC, 44.8% (inactive); in the experiment on HOP-92 NSCLC it was -11% (active); with NCI-H522 lung, 39.7% (inactive). Also, the results for the growth in the experiment with A549/ATCC NSCLC, in the experiment with 786-0 renal and in the experiment on COLO 205 colon were 40.7% (inactive), 17.9% (inactive) and 58.8% (inactive), respectively.

Take `Cc1cc(C(C)(C)c2ccc(O)c(C)c2)ccc1O`: the growth in the experiment on NCI-H23 lung was 97.4% (inactive); with NCI-H226 lung it was 107% (inactive); in the experiment on NCI-H322M lung it was 93.4% (inactive); in the experiment on HOP-62 NSCLC it was 97.4% (inactive); with HOP-92 NSCLC, 110% (inactive); with NCI-H522 lung it was 83.8% (inactive). Besides, the figures for the growth in the experiment on A549/ATCC NSCLC, with 786-0 renal and in the experiment on COLO 205 colon were 75.7% (inactive), 102% (inactive) and 100% (inactive), respectively.

With `O=C(CBr)Nc1ccc(Cl)cc1`, the growth was 81.2% (inactive) in the experiment with NCI-H23 lung; 91.2% (inactive) in the experiment on NCI-H226 lung; 101% (inactive) with NCI-H322M lung; 91.9% (inactive) in the experiment with HOP-92 NSCLC; -67.2% (active) with NCI-H522 lung; 100% (inactive) with A549/ATCC NSCLC. Further, the figures for the growth with 786-0 renal and with COLO 205 colon were 56.6% (inactive) and -3.53% (active), respectively.

For the compound `CC(C)c1cc([N+](=O)[O-])cc([N+](=O)[O-])c1O`, the growth in the experiment with NCI-H23 lung was 102% (inactive); in the experiment on NCI-H226 lung it was 102% (inactive); in the experiment on NCI-H322M lung, 112% (inactive); in the experiment on HOP-62 NSCLC it was 98.5% (inactive); in the experiment on HOP-92 NSCLC, 75.1% (inactive); with NCI-H522 lung it was 103% (inactive). Further, the results for the growth in the experiment with A549/ATCC NSCLC, with 786-0 renal and with COLO 205 colon were 103% (inactive), 101% (inactive) and 105% (inactive), respectively.

Regarding `CC(=O)[O][Hg][c]1c(C)c(C)cc(C)c1C`, the growth in the experiment with NCI-H23 lung was -45.3% (active); with NCI-H226 lung, -5.8% (active); with NCI-H322M lung, 3.3% (active); in the experiment on HOP-62 NSCLC it was -82.6% (active); in the experiment with NCI-H522 lung, -96.4% (active); with A549/ATCC NSCLC, 91.5% (inactive). Besides, the growth in the experiment with 786-0 renal was 19% (inactive); with COLO 205 colon it was -9.36% (active).

On to `COc1cc(/C=C/[N+](=O)[O-])cc(Br)c1OC`, for which the growth in the experiment with NCI-H23 lung is -67.9% (active); in the experiment on NCI-H226 lung, -18.3% (active); with NCI-H322M lung, 99.5% (inactive); in the experiment on HOP-62 NSCLC, 59.5% (inactive); in the experiment on HOP-92 NSCLC, 72.6% (inactive); in the experiment on NCI-H522 lung, -71.5% (active). The growth with A549/ATCC NSCLC was 57.2% (inactive); in the experiment on 786-0 renal, -56.7% (active); in the experiment with COLO 205 colon, 17.5% (inactive).

Take `CC(C)(C)OOC(=O)/C=C\C(=O)OOC(C)(C)C`: the growth was 103% (inactive) in the experiment on NCI-H23 lung; 102% (inactive) in the experiment on NCI-H226 lung; 97.7% (inactive) in the experiment on HOP-62 NSCLC; 109% (inactive) in the experiment with NCI-H460 lung; 88.3% (inactive) with HOP-92 NSCLC; 107% (inactive) in the experiment with NCI-H522 lung. The values for the growth with A549/ATCC NSCLC, with 786-0 renal and in the experiment with COLO 205 colon were 110% (inactive), 108% (inactive) and 110% (inactive), respectively.

Turning to `O=[N+]([O-])c1ccc(Br)c([N+](=O)[O-])c1`, the growth in the experiment on NCI-H23 lung is 108% (inactive); with NCI-H226 lung, 101% (inactive); in the experiment with HOP-62 NSCLC, 115% (inactive); with NCI-H460 lung, 94.8% (inactive); in the experiment with HOP-92 NSCLC, 109% (inactive); with NCI-H522 lung it was -28.5% (active). Moreover, the values for the growth in the experiment on A549/ATCC NSCLC, in the experiment with 786-0 renal and in the experiment with COLO 205 colon were 104% (inactive), 108% (inactive) and 0.504% (active), respectively.

As to `NC(=O)c1cc([N+](=O)[O-])c(Cl)c([N+](=O)[O-])c1Cl`, the growth was 25.6% (inactive) in the experiment with NCI-H23 lung; 59.7% (inactive) in the experiment with NCI-H226 lung; 35.9% (inactive) in the experiment with HOP-62 NSCLC; 72.2% (inactive) in the experiment with NCI-H460 lung; -52.2% (active) in the experiment with HOP-92 NSCLC; -82.4% (active) with NCI-H522 lung. For the same compound, the growth is 89.6% (inactive) in the experiment with A549/ATCC NSCLC, 13.2% (inactive) with 786-0 renal and -54.1% (active) in the experiment on COLO 205 colon.

As to `O=[N+]([O-])c1cc[n+]([O-])c2ccccc12`, the growth is -72.1% (active) in the experiment on NCI-H23 lung; -17.8% (active) with NCI-H226 lung; -47.9% (active) in the experiment on HOP-62 NSCLC; -58.4% (active) in the experiment with NCI-H460 lung; -41.6% (active) in the experiment with HOP-92 NSCLC; -61.6% (active) in the experiment on NCI-H522 lung. Besides, the results for the growth in the experiment on A549/ATCC NSCLC, in the experiment on 786-0 renal and in the experiment on COLO 205 colon were -25.1% (active), -49.2% (active) and -74.9% (active), respectively.

As for `ClCc1ccc2ccccc2n1`, the growth with NCI-H23 lung was 85.2% (inactive); in the experiment on NCI-H226 lung it was 78.2% (inactive); in the experiment on HOP-62 NSCLC it was 59.4% (inactive); in the experiment with NCI-H460 lung it was 110% (inactive); with HOP-92 NSCLC it was 79.8% (inactive); with NCI-H522 lung, 95.4% (inactive). Besides, the results for the growth in the experiment on A549/ATCC NSCLC, with 786-0 renal and with COLO 205 colon were 102% (inactive), 103% (inactive) and 128% (inactive), respectively.

On to `COc1cc(/C=C\[N+](=O)[O-])ccc1O`, for which the growth is 83.1% (inactive) and 77.3% (inactive) in the experiment on NCI-H23 lung; 91.2% (inactive) and 98.3% (inactive) in the experiment with NCI-H226 lung; 85.7% (inactive) with NCI-H322M lung; 99.8% (inactive) and 101% (inactive) in the experiment on HOP-62 NSCLC; 73.2% (inactive) and 102% (inactive) in the experiment with HOP-92 NSCLC; -37.6% (active) and 87.2% (inactive) with NCI-H522 lung. Also, the growth was 89.2% (inactive) and 76.1% (inactive) with A549/ATCC NSCLC; 43.2% (inactive) and 90.8% (inactive) in the experiment on 786-0 renal; 73.6% (inactive) and 104% (inactive) with COLO 205 colon.
